# Measured values published in PubChem BioAssay AID2502 (National Center for Advancing Translational Sciences (NCATS), 2010).
# “And” between values parts separate entries of the source, which are not always exact repeats. Equal values may be shown once. Inconclusive results are not listed. Unmarked numbers belong to inactive results. Calls follow the shape of the dose curve; as a rule, active = well fitted curve in the direction sought with a large enough effect; inconclusive = small, poorly fitted or top-dose-only effect, or another doubt; inactive = no such curve, though single readings can be large or run the other way.
# Assay: Confirmatory Assay for Inhibitors of Human Galactokinase (GALK): Phenol-HRP redox assay counterscreen for probe SAR
# Conditions: Phenol red-HRP H2O2 redox cycling, absorbance 600 nm
# From the text: NIH Molecular Libraries Probe Production Centers Network [MLPCN] NIH Chemical Genomics Center [NCGC] MLPCN Grant: R03 MH085689-01 Assay Submitter (PI): Kent Lai (University of Utah School of Medicine, 50 N Mario Capecchi Drive, Salt Lake City, UT 84132) NCGC Assay Overview: One mM dithiothreitol (DTT) was used as a reducing agent to maintain the galactokinase (GALK) enzyme in its active form in the GALK qHTS screen (AID: 1868). However, it has been shown that in the presence of DTT a number of compounds also undergo redox recyling, generating a significant amount of H2O2 that can oxidize crucial cysteine residues in the enzyme, leading to and a false-positive result. To evaluate and flag redox recycling compounds for compounds re-acquired from the qHTS screen, an endpoint colorimetric assay developed by Johnston et al. was adopted and optimized for a 1536-well plate format. In brief, the assay detects the presence of H2O2 by following the change in absorbance at 600 nm due to oxidation of phenol red (Sigma, cat# 114537) catalyzed by horseradish peroxidase (HRP; Invitrogen). A stop reagent, 1N NaOH was added prior to reading the absorbance. DMSO and different concentrations of hydrogen peroxide (Sigma, cat# 216763) in the GALK buffer were used as negative and positive controls respectively.
# NCGC Assay Protocol Summary: Two uL/well of GALK buffer (20mM HEPES pH8.0, 5 mM MgCl2, 60 mM NaCl, 1 mM DTT, 0.01% BSA final concentration) was dispensed into a 1536-well assay plates (Greiner, black clear bottom plates) with Aurora Discovery BioRAPTR Flying Reagent Dispenser (FRD; Beckton-Dickenson). Compound and control solutions (23 nL each) were transferred to the assay plate in their respective wells using Kalypsys pin tool equipped with a 1536-pin tool head and incubated at room temperature for 30 min. Presence of H2O2 produced by redox cycling compounds was detected by adding 2 uL/well phenol red - HRP detection reagent ([…] phenol red in 1x Hanks Balanced Salt Solution, 25 U/mL HRP final concentrations). After 15 min of room temperature incubation, the reaction was stopped by adding 2 uL/well 1N NaOH and incubated for an additional 1 hr at room temperature. The absorbance at 600 nm was measured using the ViewLux plate reader (Perkin Elmer, Waltham, MA) with 6000 light energy, 2 sec exposure, and 2x binning instrument settings.
row,Structure (SMILES),max response
1,O=C1CCCC2=C1C1(CCCCC1)N=C(Nc1nc3ccccc3o1)N2,-4.16%
2,O=C1CCC2=C1C1(CCCC1)N=C(Nc1nc3ccccc3o1)N2,-0.733%
3,Cc1ccc2oc(NC3=NC4(CCCC4)C4=C(CCCC4=O)N3)nc2c1,-13.5%
4,O=C1CC(c2ccccc2)CC2=C1C1(CCCCC1)N=C(Nc1nc3ccccc3o1)N2 (stereo unspecified),-19.3%
5,COc1ccccc1C1N=C(Nc2nc3ccccc3o2)NC2=C1C(=O)CC(C)(C)C2 (stereo unspecified),-7.36%
6,O=C1CCCC2=C1C1(CCOCC1)N=C(Nc1nc3ccccc3o1)N2,-7.41%
7,Cc1ccc(C2N=C(Nc3nc4ccccc4o3)NC3=C2C(=O)CC(C)(C)C3)cc1 (stereo unspecified),0.33%
8,O=C1CCCC2=C1C1(CCCC1)N=C(Nc1nc3cc4ccccc4cc3o1)N2,-24.7%
9,COc1cccc(C2N=C(Nc3nc4ccccc4o3)NC3=C2C(=O)CC(C)(C)C3)c1 (stereo unspecified),-7.9%
10,COc1ccc(C2N=C(Nc3nc4ccccc4o3)NC3=C2C(=O)CC(C)(C)C3)cc1 (stereo unspecified),-4.13%
11,O=C1CC(c2ccccc2)CC2=C1C1(CCCC1)N=C(Nc1nc3ccccc3o1)N2 (stereo unspecified),-23.7%
12,CCC1CCC2(C1)N=C(Nc1nc3ccccc3o1)NC1=C2C(=O)CCC1 (stereo unspecified),9.72% [middle of 5 runs]
13,CC1(C)CC(=O)C2=C(C1)NC(Nc1nc3ccccc3o1)=NC21CCCC1,-0.364%
14,O=C1CCCC2=C1C1(CCCC1)N=C(Nc1nc3ccccc3n1Cc1ccccc1)N2,-7.8%
15,O=C1CCCC2=C1C1(CCCC1)N=C(Nc1nc3cc(Cl)ccc3o1)N2,-6.87%
16,O=C1CCCC2=C1C1(CCSCC1)N=C(Nc1nc3ccccc3o1)N2,3.32%
17,O=C1CCC2=C1C(c1ccccc1Cl)N=C(Nc1nc3ccccc3o1)N2 (stereo unspecified),4.53%
18,O=C1CCCC2=C1C(c1ccc(Cl)cc1)N=C(Nc1nc3ccccc3o1)N2 (stereo unspecified),2.22%

row,Structure (SMILES),max response
1,Cn1c(NC2=NC3(CCCC3)C3=C(CCCC3=O)N2)nc2ccccc21,-10.7%
2,CC1(C)CC(=O)C2=C(C1)NC(Nc1nc3ccccc3o1)=NC2c1ccccc1 (stereo unspecified),4.41%
3,CC1(C)CC(=O)C2=C(C1)NC(Nc1nc3ccccc3o1)=NC2c1cccnc1 (stereo unspecified),-12.6%
4,O=C1CCCC2=C1C1(CCCC1)N=C(Nc1nc3cc(-c4ccccc4)ccc3o1)N2,-17.5%
5,CC1(C)CC(=O)C2=C(C1)NC(Nc1nc3ccccc3o1)=NC2c1ccccc1Cl (stereo unspecified),-4.5%
6,O=C1CCCC2=C1C1(CCCC1)N=C(Nc1nc3cc(Br)ccc3o1)N2,-13.4%
7,Cc1ccc2nc(NC3=NC4(CCCC4)C4=C(CCCC4=O)N3)oc2c1,-9.86%
8,O=C1CCCC2=C1C1(CCCOC1)N=C(Nc1nc3ccccc3o1)N2 (stereo unspecified),1.73%
9,CC1CCC2(C1)N=C(Nc1nc3ccccc3o1)NC1=C2C(=O)CCC1 (stereo unspecified),2.86%
10,O=C1CCCC2=C1C1(CCCC1)N=C(Nc1nc3ccccc3o1)N2,-5.8% and 7.13%
11,O=C1CCCC2=C1C1(CCC1)N=C(Nc1nc3ccccc3o1)N2,-2.94%
12,CC1(C)N=C(Nc2nc3ccccc3o2)NC2=C1C(=O)CCC2,-7.6%
13,Cc1nc(Nc2nc3ccccc3o2)nc2c1C(=O)CC(C)(C)C2,-9.62%
14,O=C1CCCC2=C1C(c1ccccc1Cl)N=C(Nc1nc3ccccc3o1)N2 (stereo unspecified),1.07%
15,O=C1CCCC2=C1C1(CCSC1)N=C(Nc1nc3ccccc3o1)N2 (stereo unspecified),9.11%
16,O=C1CCCC2=C1C1(CCS(=O)(=O)C1)N=C(Nc1nc3ccccc3o1)N2 (stereo unspecified),7.09%
17,CC1(C)CC(=O)C2=C(C1)NC(Nc1nc3ccccc3o1)=NC2c1cccc(Cl)c1 (stereo unspecified),-8.98%
18,O=C1CCCC2=C1[C@@]1(CCC(c3ccccc3)C1)N=C(Nc1nc3ccccc3o1)N2 (stereo partly specified),-22.7%
